Measured values published in ChEMBL document CHEMBL3988442, “University of Dundee, Small-Polar-MMV Screening Library” (2021).
For some assays here: Results with a measured potency or affinity are listed apart.

Tests used:
Design in all cases: scale not given: direction of the effect not stated beside the values
[1] = molecular target: Protein translocase subunit SecA (Escherichia coli (strain K12)) (UniProt P10408); assay: Assay to Identify E. coli SecA ATPase Inhibitors; assay type: functional; details: 30 µM
[2] = molecular target: T1, Ubiquitin-activating enzyme e1, putative (Leishmania donovani (strain BPK282A1)) (UniProt E9BSI1); assay: Leishmania donovani Ubiquitin Activating Enzyme (LdE1); assay type: functional; details: 30 µM
T1 sequence (whole entry): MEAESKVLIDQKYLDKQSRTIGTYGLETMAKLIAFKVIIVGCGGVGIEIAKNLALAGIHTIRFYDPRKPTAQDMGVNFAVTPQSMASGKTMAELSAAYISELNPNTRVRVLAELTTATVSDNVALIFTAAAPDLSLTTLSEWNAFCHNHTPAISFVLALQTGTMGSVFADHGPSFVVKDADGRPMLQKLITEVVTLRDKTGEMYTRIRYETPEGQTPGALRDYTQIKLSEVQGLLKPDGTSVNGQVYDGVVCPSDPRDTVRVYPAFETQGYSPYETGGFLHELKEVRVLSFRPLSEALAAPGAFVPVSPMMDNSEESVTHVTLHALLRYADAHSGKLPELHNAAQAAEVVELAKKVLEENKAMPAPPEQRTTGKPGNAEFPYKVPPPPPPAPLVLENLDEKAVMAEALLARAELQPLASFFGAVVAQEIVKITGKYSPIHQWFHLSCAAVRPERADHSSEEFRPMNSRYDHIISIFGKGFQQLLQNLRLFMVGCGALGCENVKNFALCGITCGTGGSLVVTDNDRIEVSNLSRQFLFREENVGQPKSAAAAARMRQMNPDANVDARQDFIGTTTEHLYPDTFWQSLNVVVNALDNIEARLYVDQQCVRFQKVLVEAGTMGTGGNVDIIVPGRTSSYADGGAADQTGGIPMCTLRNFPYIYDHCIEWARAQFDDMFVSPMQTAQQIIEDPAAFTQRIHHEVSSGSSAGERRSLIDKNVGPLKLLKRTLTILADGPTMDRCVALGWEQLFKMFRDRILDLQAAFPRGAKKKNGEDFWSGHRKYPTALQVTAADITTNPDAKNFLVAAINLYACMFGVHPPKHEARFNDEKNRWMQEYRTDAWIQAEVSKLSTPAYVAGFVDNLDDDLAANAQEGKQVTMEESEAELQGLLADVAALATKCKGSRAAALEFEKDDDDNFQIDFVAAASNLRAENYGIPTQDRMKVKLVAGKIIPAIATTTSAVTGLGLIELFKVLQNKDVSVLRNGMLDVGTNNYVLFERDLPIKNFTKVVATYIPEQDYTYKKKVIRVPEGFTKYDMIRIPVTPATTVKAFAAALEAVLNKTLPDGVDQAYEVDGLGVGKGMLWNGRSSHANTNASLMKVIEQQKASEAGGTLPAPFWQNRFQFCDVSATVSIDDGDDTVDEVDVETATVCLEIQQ

[3] = molecular target: Sialic acid-binding Ig-like lectin 9 (Homo sapiens) (UniProt Q9Y336); assay: Hs-Siglec9 ALPHAscreen SOP 20170721; details: 10 µM
Trypanosoma cruzi = assay: Trypanosoma cruzi phosphomannomutase and mannose-1-phosphate guanylyltransferase assay; assay type: functional; details: 10 µM
[4] = molecular target: T2, Arginase-2, mitochondrial (Homo sapiens) (UniProt P78540); assay: in vitro enzyme assay to detect the production of urea directly proportional to the activity of Arginase II; assay type: functional; details: 33.3 µM; also: in the data most compounds retested in dose-response had high values
T2 sequence (whole entry): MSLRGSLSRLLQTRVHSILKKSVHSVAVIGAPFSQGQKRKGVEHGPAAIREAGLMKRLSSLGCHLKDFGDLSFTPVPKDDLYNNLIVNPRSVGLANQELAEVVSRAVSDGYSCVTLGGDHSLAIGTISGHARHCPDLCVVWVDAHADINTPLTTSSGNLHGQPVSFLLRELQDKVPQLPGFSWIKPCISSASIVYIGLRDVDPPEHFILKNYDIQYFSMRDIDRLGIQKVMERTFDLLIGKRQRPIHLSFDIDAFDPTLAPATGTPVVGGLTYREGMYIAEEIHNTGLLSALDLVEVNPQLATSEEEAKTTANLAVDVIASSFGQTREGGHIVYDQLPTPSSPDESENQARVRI

[5] = molecular target: T3, Proteasome subunit beta (Trypanosoma cruzi) (UniProt O96673); assay: Trypanosoma cruzi proteasome chymotrypsin-like activity (TcProtChymo) assay.; also: in the data most compounds retested in dose-response had high values; assay type: functional; details: 9.37 µM
T3 sequence (whole entry): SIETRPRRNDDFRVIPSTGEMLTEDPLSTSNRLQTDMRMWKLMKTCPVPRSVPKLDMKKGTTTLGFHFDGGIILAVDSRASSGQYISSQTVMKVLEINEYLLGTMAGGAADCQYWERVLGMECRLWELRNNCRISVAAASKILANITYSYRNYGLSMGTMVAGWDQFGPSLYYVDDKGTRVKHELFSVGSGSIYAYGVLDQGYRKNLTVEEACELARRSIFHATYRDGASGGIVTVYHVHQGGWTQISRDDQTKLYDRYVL

Homo sapiens = species: Homo sapiens; assay: To identify inhibition of the IFN signalling (Jak-Stat) pathway via expression of an eGFP reporter gene under the control of an IFN-stimulated response element (ISRE) containing MxA promoter.; assay type: functional; details: 30 µM
[6] = molecular target: T4, Tyrosyl-tRNA synthetase, putative (Trypanosoma cruzi (strain CL Brener)) (UniProt Q4DSP6); assay: Trypanosoma cruzi tyrosyl tRNA synthetase (TcYRS) _High Tyrosine SOP; assay type: functional; details: 30 µM; also: in the data most compounds retested in dose-response had high values
T4 sequence (whole entry): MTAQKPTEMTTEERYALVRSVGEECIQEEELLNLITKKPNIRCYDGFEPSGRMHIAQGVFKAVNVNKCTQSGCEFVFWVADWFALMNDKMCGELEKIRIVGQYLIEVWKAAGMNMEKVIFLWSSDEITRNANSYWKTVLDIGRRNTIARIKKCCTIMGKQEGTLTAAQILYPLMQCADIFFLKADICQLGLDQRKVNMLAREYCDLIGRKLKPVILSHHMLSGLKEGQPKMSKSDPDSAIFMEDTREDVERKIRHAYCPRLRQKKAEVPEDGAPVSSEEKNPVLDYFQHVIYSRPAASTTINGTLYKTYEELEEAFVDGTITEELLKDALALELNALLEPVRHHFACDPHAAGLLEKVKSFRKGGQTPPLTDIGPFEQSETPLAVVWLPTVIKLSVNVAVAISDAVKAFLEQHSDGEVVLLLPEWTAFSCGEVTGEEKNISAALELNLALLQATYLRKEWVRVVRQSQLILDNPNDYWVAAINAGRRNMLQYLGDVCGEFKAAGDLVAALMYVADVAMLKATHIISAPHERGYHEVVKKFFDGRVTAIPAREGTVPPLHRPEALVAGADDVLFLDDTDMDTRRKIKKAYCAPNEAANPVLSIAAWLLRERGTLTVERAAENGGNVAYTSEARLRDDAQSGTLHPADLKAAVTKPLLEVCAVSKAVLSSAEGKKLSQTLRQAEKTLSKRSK

[7] = molecular target: T4, Tyrosyl-tRNA synthetase, putative (Trypanosoma cruzi (strain CL Brener)); assay: Trypanosoma cruzi tyrosyl tRNA synthetase (TcYRS) SOP; assay type: functional; details: 30 µM
[8] = molecular target: Chromo domain-containing protein 1 (Saccharomyces cerevisiae (strain ATCC 204508 / S288c) (Baker's yeast)) (UniProt P32657); assay: ScCHD-1 Enzyme Inhibition Assay; assay type: functional; details: 30 µM; also: in the data most compounds retested in dose-response had high values
Chromo domain-containing protein 1 (Saccharomyces cerevisiae (strain ATCC 204508 / S288c) (Baker's yeast)), sequence (P32657 whole entry, the tested form may be a part): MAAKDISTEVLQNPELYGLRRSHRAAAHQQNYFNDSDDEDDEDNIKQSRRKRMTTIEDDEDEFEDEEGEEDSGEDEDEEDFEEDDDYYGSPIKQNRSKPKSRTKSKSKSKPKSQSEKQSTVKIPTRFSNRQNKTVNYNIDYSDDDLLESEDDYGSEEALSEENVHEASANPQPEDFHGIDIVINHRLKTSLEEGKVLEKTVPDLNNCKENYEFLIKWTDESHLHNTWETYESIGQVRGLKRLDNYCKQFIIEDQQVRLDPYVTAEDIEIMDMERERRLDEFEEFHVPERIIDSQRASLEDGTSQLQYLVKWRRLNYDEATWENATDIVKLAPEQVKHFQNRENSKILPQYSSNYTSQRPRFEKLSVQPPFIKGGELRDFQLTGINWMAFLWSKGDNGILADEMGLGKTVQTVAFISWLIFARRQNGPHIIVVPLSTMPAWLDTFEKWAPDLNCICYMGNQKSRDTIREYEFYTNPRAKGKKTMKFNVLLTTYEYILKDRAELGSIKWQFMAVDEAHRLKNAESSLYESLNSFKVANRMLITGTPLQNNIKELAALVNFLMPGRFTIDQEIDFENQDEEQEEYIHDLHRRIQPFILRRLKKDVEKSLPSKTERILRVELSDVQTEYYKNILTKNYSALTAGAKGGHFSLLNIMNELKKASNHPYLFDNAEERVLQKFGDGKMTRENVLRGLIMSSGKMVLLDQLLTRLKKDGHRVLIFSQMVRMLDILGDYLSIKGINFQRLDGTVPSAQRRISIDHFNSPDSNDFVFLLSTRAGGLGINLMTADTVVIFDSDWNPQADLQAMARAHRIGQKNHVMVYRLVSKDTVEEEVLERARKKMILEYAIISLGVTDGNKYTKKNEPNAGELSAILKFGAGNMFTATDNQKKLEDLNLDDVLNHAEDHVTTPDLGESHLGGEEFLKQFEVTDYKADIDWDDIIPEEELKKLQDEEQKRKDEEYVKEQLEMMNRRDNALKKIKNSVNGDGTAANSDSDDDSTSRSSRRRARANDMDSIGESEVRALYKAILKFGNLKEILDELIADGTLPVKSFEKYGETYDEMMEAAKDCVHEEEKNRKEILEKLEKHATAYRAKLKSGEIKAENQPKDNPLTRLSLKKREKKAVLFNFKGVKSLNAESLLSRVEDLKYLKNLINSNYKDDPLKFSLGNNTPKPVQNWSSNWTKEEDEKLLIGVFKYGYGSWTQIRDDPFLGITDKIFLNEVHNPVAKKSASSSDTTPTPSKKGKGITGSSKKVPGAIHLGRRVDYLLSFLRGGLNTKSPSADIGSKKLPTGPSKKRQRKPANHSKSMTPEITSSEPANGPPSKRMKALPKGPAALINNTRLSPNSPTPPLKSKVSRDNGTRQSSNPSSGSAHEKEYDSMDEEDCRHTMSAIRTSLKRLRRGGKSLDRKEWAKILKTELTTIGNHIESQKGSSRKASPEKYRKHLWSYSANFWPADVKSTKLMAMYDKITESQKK

Sialic acid-binding Ig-like lectin 9 (Homo sapiens), sequence (Q9Y336 whole entry): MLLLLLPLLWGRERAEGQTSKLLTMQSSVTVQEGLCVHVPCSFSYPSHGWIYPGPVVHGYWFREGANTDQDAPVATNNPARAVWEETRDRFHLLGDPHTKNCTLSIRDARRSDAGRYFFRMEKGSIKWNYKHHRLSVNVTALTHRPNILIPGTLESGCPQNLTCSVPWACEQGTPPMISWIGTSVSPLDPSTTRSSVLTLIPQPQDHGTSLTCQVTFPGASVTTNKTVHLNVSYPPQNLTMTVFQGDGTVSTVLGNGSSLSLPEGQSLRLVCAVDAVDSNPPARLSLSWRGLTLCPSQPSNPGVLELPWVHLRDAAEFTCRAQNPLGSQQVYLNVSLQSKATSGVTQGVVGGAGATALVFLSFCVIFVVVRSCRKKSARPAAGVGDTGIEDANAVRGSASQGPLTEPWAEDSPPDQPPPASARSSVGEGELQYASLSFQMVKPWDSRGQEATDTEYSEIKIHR
Protein translocase subunit SecA (Escherichia coli (strain K12)), sequence (P10408 whole entry): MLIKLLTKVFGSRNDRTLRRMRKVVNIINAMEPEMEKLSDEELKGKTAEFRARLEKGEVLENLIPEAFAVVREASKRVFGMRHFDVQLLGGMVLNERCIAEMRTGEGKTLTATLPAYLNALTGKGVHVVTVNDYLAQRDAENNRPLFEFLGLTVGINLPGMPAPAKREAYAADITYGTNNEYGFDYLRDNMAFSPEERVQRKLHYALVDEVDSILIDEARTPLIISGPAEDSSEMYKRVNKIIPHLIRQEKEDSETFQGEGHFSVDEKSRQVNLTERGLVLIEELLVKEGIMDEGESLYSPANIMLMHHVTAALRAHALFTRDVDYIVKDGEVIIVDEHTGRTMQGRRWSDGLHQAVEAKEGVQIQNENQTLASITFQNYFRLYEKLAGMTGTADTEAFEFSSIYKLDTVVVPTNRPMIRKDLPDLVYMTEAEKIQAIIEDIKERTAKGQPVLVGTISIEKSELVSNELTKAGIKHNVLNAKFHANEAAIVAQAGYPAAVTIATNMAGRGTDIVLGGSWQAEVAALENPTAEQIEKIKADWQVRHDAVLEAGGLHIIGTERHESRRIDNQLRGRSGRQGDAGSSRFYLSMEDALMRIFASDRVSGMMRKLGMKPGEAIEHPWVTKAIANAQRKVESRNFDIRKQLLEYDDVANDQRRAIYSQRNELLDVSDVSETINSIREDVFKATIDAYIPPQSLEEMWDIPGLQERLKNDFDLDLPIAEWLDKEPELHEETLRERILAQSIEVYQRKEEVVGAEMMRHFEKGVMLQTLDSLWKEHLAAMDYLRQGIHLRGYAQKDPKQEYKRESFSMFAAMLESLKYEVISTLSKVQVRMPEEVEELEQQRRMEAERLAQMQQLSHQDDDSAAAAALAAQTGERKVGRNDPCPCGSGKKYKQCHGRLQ

Row | SMILES | Percent Effect [1] [%] | Percent Effect [2] [%] | Percent Effect [3] [%] | Percent Effect (Trypanosoma cruzi) [%] | Percent Effect [4] [%] | Percent Effect [5] [%] | Percent Effect (Homo sapiens) [%] | Percent Effect [6] [%] | Percent Effect [7] [%] | Percent Effect [8] [%]
1 | O=C1CC(c2ccncc2)C2(CCN(CCO)CC2)N1 (stereo not given) | -2.64 | 3.9 | -0.555 | 5.55 | -3.64 | 8.91 | -9.49 | -0.526 | 2.56 | 17.5
2 | Cc1nc(C)n(CC2CN(CCOc3ccccc3F)CCO2)n1 (stereo not given) | -2.06 | 5.33 | -0.849 | 0.803 | -2.66 | -2.97 | 9.21 | -1.58 | 0 | -2.97
3 | CN1CCOC(CNC(=O)CCCOCCc2ccccc2)C1 (stereo not given) | -3.33 | 17.9 | -5.99 | 9.86 | 3.28 | 9.13 | 19.5 | 4.31 | 22.9 | -6.94
4 | CC(C)c1nc(CC(=O)N2CCCC(n3cncn3)C2)cs1 (stereo not given) | -0.0395 | 20.5 | -14.2 | 4.6 | 8.2 | 14.2 | 24 | 1.44 | 22.9 | -5.56
5 | CN(C)CC(=O)N1CCC2(CCN(Cc3ccccn3)C2=O)C1 (stereo not given) | -3.33 | -1.3 | -3.23 | -2.63 | -4.45 | 12.6 | -1.64 | 1.58 | 7.69 | -2.1
6 | CCN(C(=O)c1ccc(-n2ncc(C#N)c2N)cc1)C1CCCC1 | -1.54 | 15.6 | 1.83 | -0.187 | -5.12 | 6.67 | 3.59 | -14.7 | 16.5 | -7.19
7 | O=C(NCCn1ccnc1)N1CCN(c2nccs2)CC1 | -0.752 | 15.6 | -5.93 | -7.28 | 4.71 | 18.2 | 6.33 | 2.94 | 7.06 | -11.9
8 | O=C(C1CCOCC1)N1CC[C@H]2C[C@@H](c3ccncn3)O[C@@H]2C1 | -7.3 | 3.9 | 2.39 | 5.55 | -6.48 | 13.7 | -13.3 | 3.68 | 15.4 | 25.1
9 | CC(C)NC(=O)C1CN(C(=O)c2ccco2)CC12CCOCC2 (stereo not given) | -1.7 | 9.09 | -6.62 | 3.41 | 3.24 | 10.2 | -3.41 | 8.95 | 12.8 | -4.15
10 | CC(C)CCN(C)C(=O)c1nc(S(C)(=O)=O)n2ccccc12 | -4.72 | 12.8 | -6.5 | 5.16 | 1.23 | 2.13 | 0.306 | 6.22 | 10.8 | -1.74
11 | Cc1csc(N2CCCN(C(=O)c3cnns3)CC2)n1 | -2.47 | -2.67 | -0.659 | -0.803 | -1.33 | -0.255 | -0.448 | 0.526 | 0 | 4.48
12 | CC(C)c1noc(CCC(=O)NCC2CCOC2)n1 (stereo not given) | -1.25 | 0 | -0.749 | 0.602 | -5.32 | 10.8 | 2.04 | 8.95 | 17.9 | -9.05
13 | Cc1csc(Nc2nccnc2C2CCCN2C(=O)C(C)C)n1 (stereo not given) | 1.4 | 14.7 | -6.58 | -4.34 | -0.885 | 9.69 | 5.46 | 2.12 | 10 | -21.8
14 | COCCN1C(=O)C[C@@H]2[C@H]1CCN2C(=O)COc1ccccc1 | -4.5 | 6.49 | -2.28 | -3.02 | -4.86 | 15.6 | -17.9 | 2.63 | 10.3 | -1.49
15 | COc1ncc(C2(O)CCN(Cc3cccs3)CC2)c(OC)n1 | -5.49 | 22.7 | -1.28 | 2.76 | -3.54 | 11.2 | 4.21 | 8.47 | 20 | -25.5
16 | Cc1ncsc1-c1nnc(C2CCN(CC3CCCCC3)CC2)o1 | 1.3 | 14.7 | -11.6 | -1.97 | 0.443 | 14.8 | 25.8 | -3.17 | 5 | -21.3
17 | CC(C)c1nn(C)c(N2CCOCC2)c1CNCC(=O)N(C)C | -2.05 | 12.8 | -8.89 | 1.22 | 3.69 | 10.5 | -5.7 | 7.18 | 22.9 | -5.02
18 | Cc1occc1C(=O)NCc1ccc(N2CCCC(C(N)=O)C2)cc1 (stereo not given) | -2.46 | 8 | -3.46 | -3.61 | 10.6 | 13 | 16.5 | 2.63 | 7.69 | -9.94
19 | Cc1cc(CN2CCCC2Cn2cncn2)no1 (stereo not given) | -4.42 | 17.9 | -10.5 | 11.9 | -2.05 | 17 | 0.869 | 3.35 | 20.5 | -10.5
20 | Cc1nc(-c2cccc(C(=O)O)c2)cc(C2CCN(C(C)C)C2)n1 (stereo not given) | -2.85 | 6.67 | 1.03 | -1.18 | 4.87 | 9.69 | 1.3 | 6.35 | 17.5 | -15.1
